Only some compounds are listed: those with a hit (about 0.74% of all), similar ones and a draw of the others.
Vif-A3F inh = qHTS for Inhibitors of Vif-A3F Interactions: qHTS; AID 602313, 2012; HeLa A3F-eYFP + Vif (tagged APOBEC3F with the HIV-1 protein that degrades it), YFP fluorescence increase; Potency, µM (top dose mostly 46.1 µM), without a hit: at the highest dose activity, negative = active; 390,000 tested, 0.2% active; also: potency is read from the fitted curve at half-maximal effect; % of control where 0% means no effect; nearly all actives have a fitted effect of over 65% in size
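HeLa cells stably expressing A3F-eYFP plus Vif, plated and incubated overnight at 37 deg C, then exposed to compounds overnight at 37 deg C. Blocked degradation read as raised yellow fluorescence (Ex 488/Em 500-530).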
PINK1 expr mod = A Quantitative High throughput Screen to Identify Chemical Modulators of PINK1 Expression; PINK1 immunofluorescence, high-content cytometry, 24 h; Potency, µM (doses to about 76.6 µM), without a hit: top-dose activation (PINK1 increase), hits mostly activators; 410,000 tested, 0.2% active; active = well fitted activation curve with a large enough effect; inconclusive = small, poorly fitted or top-dose-only effect; cell line not stated here; also: potency is read from the fitted curve at half-maximal effect; % of control where 0% means no effect; nearly all actives have a fitted effect of over 65% in size
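Compound titrations (5 concentrations, 24 h) on a stable cell line; DMSO and CCCP controls. Endpoint: fixed-cell PINK1 immunofluorescence with mitochondrial, cell and nuclear markers, scanned by microplate cytometer.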
Vif-APOBEC3G blk = qHTS for Inhibitors of Vif-A3G Interactions: qHTS. DNA dC->dU-editing enzyme APOBEC-3G (Homo sapiens), Q9HC16. HeLa A3G-eYFP + Vif (tagged APOBEC3G with the HIV-1 protein that degrades it), YFP fluorescence, overnight. Potency, µM (top dose mostly 46.1 µM), without a hit: at the highest dose activity, negative = active, actives largely listed as inhibitors. 410,000 tested, 0.076% active. AID 602310, 2012; also: potency is read from the fitted curve at half-maximal effect; % is scaled to controls: 0 for no effect and ±100 for the full control effect; nearly all actives have a fitted effect of over 60% in size
Target sequence (Q9HC16 whole entry, looked up): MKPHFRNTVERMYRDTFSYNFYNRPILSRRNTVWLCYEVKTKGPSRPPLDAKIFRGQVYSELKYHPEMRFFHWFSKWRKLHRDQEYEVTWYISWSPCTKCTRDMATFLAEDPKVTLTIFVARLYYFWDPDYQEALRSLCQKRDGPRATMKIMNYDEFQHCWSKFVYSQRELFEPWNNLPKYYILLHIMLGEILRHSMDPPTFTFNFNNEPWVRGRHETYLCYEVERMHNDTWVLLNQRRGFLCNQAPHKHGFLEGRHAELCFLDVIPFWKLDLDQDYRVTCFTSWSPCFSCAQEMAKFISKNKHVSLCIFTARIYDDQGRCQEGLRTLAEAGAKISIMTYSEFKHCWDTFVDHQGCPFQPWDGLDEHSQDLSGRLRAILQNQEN
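Read-out is eYFP fluorescence (Ex 488/Em 500-530) from Vif-expressing HeLa A3G-eYFP cells; more signal means A3G escaped Vif-mediated degradation. Cells plated overnight, compound pinned in, incubated overnight at 37 deg C.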
GRP78 ERSR act = qHTS for Inducers of the Endoplasmic Reticulum Stress Response (ERSR) in Human Glioma: qHTS. 420,000 tested, 0.02% active. Potency, µM, without a hit: at the top dose activation, actives largely listed as activators. U87-MG GRP78 promoter luciferase reporter, 16 h; also: potency is read from the fitted curve at half-maximal effect; series mostly up to about 76 µM; % of control where 0% means no effect; nearly all actives have a fitted effect of over 35% in size
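ERSR induction read as luciferase luminescence (Bright-Glo, 10 min at room temperature) in stably transfected human U87-MG glioma cells exposed to compounds for 16 h, using GRP78 as sensor.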
LDHA inh = qHTS assay for inhibitors of human lactate dehydrogenase. L-lactate dehydrogenase A chain (Homo sapiens), P00338. 480,000 tested, 0.15% active. activity change, % (values are at about 110 or 230 µM). purified LDHA, NADH/diaphorase-resazurin fluorescence; active compounds read low. AID 1347041, 2019; in the data active = activity change below about -30%; inconclusive = mostly about -25% to -30%;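 also: plate controls were DMSO wells for no effect and wells without enzyme for full effect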
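LDH5 2 nM; NADH 0.06 mM, pyruvate 0.2 mM; 200 mM Tris pH 7.4, EDTA, Tween-20; 5 min RT. Detection: diaphorase 0.133 mg/mL + resazurin 37 µM, fluorescence ex540/em590 at 0 and 20 min; normalized to enzyme-free and DMSO wells.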
pAkt inh = HTS Assay for Inhibitors of Akt Phophorylation: Primary Screen; AID 651550, 2012; activity change, % for hits at 50 µM; 360,000 tested, 0.32% active; Neuro2A IGF-stimulated pAkt S473 HTRF, 20 min; active compounds read low; in the data active = activity change below about -80%; inconclusive = mostly about -51% to -80%; also: % is scaled to controls: 0 for no effect and ±100 for the full control effect
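Neuro2A cells in DMEM with 0.5% FBS, overnight at 37 deg C, given compound at single 50 µM final, then IGF (6 nM final) for 20 min at 37 deg C. Lysed; phospho-Akt Ser473 by HTRF after 24 h, 665/615 ratio.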
* = called active by the depositor; i = inactive; ? = inconclusive; . = not tested or not shown; ! = not confirmed by another sample; [ ] = remark or other dose. Unless noted, calls follow the shape of the dose curve; as a rule, active = well fitted curve in the direction sought with a large enough effect; inconclusive = small, poorly fitted or top-dose-only effect, or another doubt; inactive = no such curve, though single readings can be large; an effect the other way counts as inactive or inconclusive.

SMILES | Vif-A3F inh | PINK1 expr mod | Vif-APOBEC3G blk | GRP78 ERSR act | LDHA inh | pAkt inh
O=C(Nc1nnc(SCc2ccccc2)s1)c1cc2c(s1)CCCC2 | -1% | 5% | 0% | -2% | -3 | ?
CC(C)c1ccc(-c2c(C#N)c(N)nc(SCC(=O)N3CCCCCC3)c2C#N)cc1 | -7% | 9% | -3% | -4% | -3 | -124%*
Cc1ccccc1S(=O)(=O)Cc1ccc(C(=O)N2CCN(c3cccc(C)c3C)CC2)o1 | 6% | -3% | ? | -13% | -2 | -111%*
Cn1c(=O)c2c(nc(Cl)n2Cc2c(Cl)cccc2Cl)n(C)c1=O | . | . | . | . | -2 | .
CCOc1ccc2nc(NC(=O)c3nc(SC(C)C)ncc3Cl)sc2c1 | 5µM* | ? | 2% | 0% | -4 | .
O=c1[nH]c(/C=C/c2ccccc2F)nc2ccccc12 | -8% | 9% | ? | -1% | -3 | i
Cc1ccc2cc(CN(C(=O)c3ccco3)c3ccccc3C)c(=O)[nH]c2c1 | -6% | -3% | 3% | -3% | -3 | -112%*
COc1cccc(N2CCN(c3c(C#N)c(C(F)(F)F)nn3C)CC2)c1 | . | 0% | -4% | -11% | -1 | i
O=C(O)c1cc([N+](=O)[O-])ccc1NCc1ccccc1 | -10% | -1% | -3% | 5% | -7 | i
CC(NC(=O)/C(=C/c1ccc(OC(F)F)cc1)c1ccccc1)c1ccccc1 (stereo not drawn) | 7% | 45µM* | -5% | -5% | -3 | i
Cc1nc2ccc([N+](=O)[O-])cc2nc1C | -13% | 0% | 1% | 3% | -1 | i
Cc1cc(SCC(=O)Nc2ccccc2)nc2ccccc12 | . | . | . | . | -4 | .
C[C@H](NC(=O)[C@@H]1CSC2c3ccccc3C(=O)N21)C(=O)NC1CCCC1 (stereo partly drawn) | -7% | 0% | 5µM* | -3% | -1 | i
O=C(NCCC(=O)N1CCN(c2ncccn2)CC1)c1ccc(Br)cc1 | . | . | . | . | -32* | .
COc1cc(/C=N\Nc2ccc([N+](=O)[O-])cc2)ccc1OCC(=O)Nc1ccc(C)c(C)c1 | 10µM* | 12% | -1% | -1% | -4 | .
Cc1ncoc1C(=O)Nc1ccc(Oc2ccccc2)cc1 | -10% | -5%[38.3 µM] | 0% | 6% | -3 | i
CCCSc1ncc(Cl)c(C(=O)Nc2ccc(C)cc2C)n1 | . | . | . | . | 4 | .
CCCCc1c(C)[nH]n(-c2nc(C)c(C(=O)Nc3ccccc3)s2)c1=O | . | . | . | . | -3 | .
O=C1NC(=S)S/C1=C\c1cc(Cl)ccc1Cl | -4% | ? | 6% | -1% | -31* | i
Cc1cccc(-n2c(O)c(C=NCc3ccccn3)c3ccccc3c2=O)c1 | 1% | -1% | 0% | 0% | -3 | i
CC(=O)c1cc(Cl)cc(Cl)c1OCc1ccccc1 | . | . | . | . | 0 | .
Cc1c(O)ccc2c(CN3CCN(CCc4ccccn4)CC3)cc(=O)oc12 | . | . | . | . | -1 | .
CC(=O)N1CCN(C(=O)Cn2ccc3ccc(OCc4ccccc4)cc32)CC1 | . | . | . | . | 0 | .
On1onc2c3cc(-c4ccccc4)nc3ccc21 | ? | 12% | 3.5µM* | 1% | -3 | i
Cc1ccc(S(=O)(=O)N(CC(O)CN(C)C)c2ccccc2)cc1 (stereo not drawn) | -16% | 2% | 0% | -4% | 0 | -108%*
SMILES | Vif-A3F inh | PINK1 expr mod | Vif-APOBEC3G blk | GRP78 ERSR act | LDHA inh | pAkt inh
CCc1ccc(C2C(C(=O)c3ccc(C)cc3)=C(C(=O)OC)Nc3nnnn32)cc1 (stereo not drawn) | . | . | . | . | 0 | .
COc1ccccc1-c1oc2ccccc2c1-c1ccc2c(c1)OCO2 | 0% | 11% | -13% | 9% | 3 | i
CCCCCn1nc(C(=O)Nc2cccc(C(C)=O)c2)c2ccccc2c1=O | . | . | . | . | -1 | .
O=C(C/C=N/OCc1ccc(F)cc1Cl)c1cnc(-c2ccccc2)s1 | 5% | 2% | 1% | -4% | 1 | -97%*
Cc1cc(C)n(-c2nc3c(c(=O)n(Cc4c(F)cccc4Cl)c(=O)n3C)n2C(C)C)n1 | . | . | . | . | 1 | .
CN(C)c1ccc(/C=C/c2nc3ccccc3c(=O)n2CCO)cc1 | 13µM* | -1% | 11µM* | 7% | -6 | i
O=C(c1ccccc1)c1ccc(C(=O)N2CCN(c3ccccc3O)CC2)cc1 | 2% | -1% | -2% | -2% | 3 | i
Nc1nc(O)c(Sc2ccccc2[N+](=O)[O-])c(=O)[nH]1 | -20% | 3% | 2% | -1% | -52* | i
Fc1ccccc1-c1nnc(SCc2cn3ccccc3n2)n1C1CC1 | . | . | . | . | -2 | .
COc1ccc(C(=O)COc2ccccc2N2C(=O)C3C4C=CC(C4)C3C2=O)cc1 (stereo not drawn) | 4% | -2% | 1% | 7% | 1 | -139%*
CCCCN1C(=O)/C(=C/C=C2/CC(C)(C)CN2C)SC1=S | ? | 13% | 3.5µM* | 4% | 5 | i
Cn1cnc2c1c(=O)n(Cc1cccc(Cl)c1)c(=O)n2C | ? | 3% | 3% | -2% | -32*! | i
CC1Cc2ccccc2N1S(=O)(=O)c1cc(Cl)ccc1Cl (stereo not drawn) | . | . | . | . | -3 | .
N#Cc1c(-c2ccccc2)cc(-c2ccccc2)nc1SCC(=O)NCC(=O)O | -10% | 1% | 0% | -3% | -102* | i
CCN(CC)c1nc2ccccc2nc1C(C#N)S(=O)(=O)c1ccc(C)cc1 (stereo not drawn) | . | . | . | . | -4 | .
Cc1cc2c(N=O)c(NO)ccc2[nH]1 | ? | 0% | 5.6µM* | -2% | 27 | i
CCNC(=O)c1ccc2nc(-c3ccccc3)c(-c3ccccc3)nc2c1 | . | 2% | 3% | -2% | -2 | .
Cc1ccc(-c2nc(NC(C)(C)CO)nc3ccccc23)cc1 | . | . | . | . | -1 | .
O=C(NC1CCCCC1)c1sc(=S)n2c1[nH]c(=O)c1ccccc12 | 4% | 25µM* | 1% | -5% | -7 | i
Nc1cc(N)nc(SCC(=O)Nc2cc(F)ccc2F)n1 | . | . | . | . | -4 | .
COc1ccc2[nH]c(=O)c(-c3noc(-c4cccs4)n3)cc2c1 | . | . | . | . | -38* | .
C(=C\c1ccnc2ccccc12)/c1ccnc2ccccc12 | . | . | -3% | 8% | . | .
Cn1cc(/C=C/c2ccnc3ccccc23)c2ccccc21 | . | 0% | 10µM* | 0% | -1 | .
Fc1ccc(NC(=S)NNc2ncc(C(F)(F)F)cc2Cl)c(F)c1 | 4% | 10µM* | -5% | -16% | -1 | i
CCOC(=O)c1cc(-c2ccccc2)sc1NC(=S)Nc1cc(C)ccn1 | 8.9µM* | ? | 1% | -3% | -3 | .

Source: PubChem BioAssay (National Center for Advancing Translational Sciences (NCATS))
